Source: PubChem BioAssay (Tox21)
Results filed as inconclusive are left out. The source made the active and inactive calls. Calls come from the whole dose curve; as a rule, active = well fitted cell-killing curve with a large enough effect in the repeat runs; inconclusive = weak or mixed curves, or effect the other way; inactive = no such curve, though single readings can be large or run the other way.

Assay: qHTS assay to identify small molecule antagonists of the vitamin D receptor (VDR) signaling pathway - cell viability counter screen (AID 743225); note: nearly all actives have a fitted effect of over 50% in size
Conditions: VDR-bla HEK293T viability, CellTiter-Glo luminescence, 16 h; series mostly up to 61 µM; viability change, negative = cytotoxic: at the top concentration
Source text: U.S. Tox21 Program National Center for Advancing Translational Sciences [NCATS] NIH Chemical Genomics Center [NCGC] U.S. Environmental Protection Agency [EPA] National Institutes of Environmental Health Sciences [NIEHS] National Toxicology Program [NTP] U.S. Food and Drug Administration [FDA] Tox21 Assay Overview: The vitamin D receptor (VDR), a member of nuclear hormone receptor superfamily, plays a critical role in calcium homeostasis and bone metabolism. It is also involved in cell differentiation and growth, and thrombogenicity. To identify the compounds that inhibit VDR signaling, the VDR-UAS-bla HEK 293T cell line (Invitrogen, Carlsbad, CA, USA) containing a beta-lactamase reporter gene under the control of an upstream activator sequence (UAS) was used to screen the Tox21 10K compound library. The cytotoxicity of the Tox21 compound library against the VDR-bla cell line was tested in parallel by measuring the cell viability using CellTiter-Glo assay (Promega, Madison, WI) in the same wells.
Tox21 Assay Protocol Summary: VDR-bla cells were dispensed at 2,000 cells/5 uL of assay medium per well into black wall/clear-bottom 1536-well plates using a Multidrop Combi (Thermo Fisher Scientific, Waltham, MA) dispenser. After the assay plates were incubated at a 37C and 5% CO2 for 4 h, 23 nL of compounds dissolved in DMSO, positive controls or DMSO only was transferred to the assay plate by a Pintool station (Kalypsys, San Diego, CA), followed by addition of 1 uL of 1-alpha, 25-Dihydroxy Vitamin D3 (3 nM, final concentration in the wells) using a Bioraptr Flying Reagent Dispenser (FRD) workstation (Beckman Coulter, Indianapolis, IN). The plates were incubated at 37C and 5% CO2 for 16 h, and then 1 uL of LiveBLAzerTM B/G FRET substrate was added using a Bioraptr FRD. The plates were incubated at room temperature for 2 h and fluorescence intensity was measured by an Envision plate reader (PerkinElmer, Shelton, CT). For cell viability readout that measures cytotoxicity, 3 ul/well of CellTiter-Glo reagent was added into the assay plates using a Bioraptr FRD. After 30 min incubation at room temperature, the luminescence intensity in the plates was measured using a ViewLux plate reader (PerkinElmer).
% is set by controls: 0 for no effect and ±100 for the full control effect.

Row | Structure (SMILES) | viability change, negative = cytotoxic
1 | Cc1c(I)c(=O)n(-c2ccccc2)n1C | -2.17% (inactive)
2 | CCN(CC)CC(=O)Nc1c(C)cccc1C | 31.4% (inactive)
3 | CCCCCCN | -3.37% (inactive)
4 | CCCCCCOc1ccccc1C(N)=O | -2.04% (inactive)
5 | CN(C)C(=O)CNC(=O)Cc1ccccc1 | 16.2% (inactive)
6 | C[C@H](CCC(=O)O)[C@H]1CC[C@H]2[C@@H]3C(=O)C[C@@H]4CC(=O)CC[C@]4(C)[C@H]3CC(=O)[C@]12C | 12.4% (inactive)
7 | O=C(NCCc1c[nH]c2ccccc12)c1cccnc1 | 0.953% (inactive)
8 | CC(C)(C)c1nnc(NS(=O)(=O)c2ccc(N)cc2)s1 | -24.7% (inactive)
9 | CCOC(=O)CC(=O)c1ccccc1 | 1.76% (inactive)
10 | NCCS | 4.16% (inactive)
11 | O=C(/N=N/C(=O)OCc1ccccc1)OCc1ccccc1 | 3.26% (inactive)
12 | OC[C@H](Cc1cccc(O)c1)[C@H](CO)Cc1cccc(O)c1 | -18.4% [at 78.8 µM] (inactive)
13 | C#CC(C)N(C)C(=O)Nc1ccc(Cl)cc1 (stereo not given) | -16.5% (inactive)
14 | CCCOC(OCCC)OCCC | 20% (inactive)
15 | N[C@@H](CCC(=O)Nc1ccc([N+](=O)[O-])cc1)C(=O)O | 0.583% (inactive)
16 | CC(COC(C)(C)C)OCCCO (stereo not given) | -7.56% (inactive)
17 | CCCN1C[C@H](CSC)C[C@@H]2c3cccc4[nH]cc(c34)C[C@H]21 | 1.25% (inactive)
18 | C=C(C)C(=O)OCc1ccccc1 | 15.8% (inactive)
19 | CCCOC(=O)C(C)O (stereo not given) | 9.37% [at 78.8 µM] (inactive)
20 | CCN1CCc2nc(N)oc2CC1 | -7.29% (inactive)

Row | Structure (SMILES) | viability change, negative = cytotoxic
21 | OCCC(F)(F)C(F)(F)C(F)(F)C(F)(F)C(F)(F)C(F)(F)C(F)(F)C(F)(F)F | 21.6% (inactive)
22 | CCCCCCCCOS(=O)(=O)O | -27.9% (inactive)
23 | CC(C)c1ccc2cc(C(C)C)ccc2c1 | 7.83% (inactive)
24 | O=C(NCC(O)CO)c1c(I)c(C(=O)NCC(O)CO)c(I)c(N(CCO)C(=O)CO)c1I (stereo not given) | -16.5% (inactive)
25 | Brc1ccc(-c2ccccc2)cc1 | 9.11% (inactive)
26 | COc1cc(C(=S)N2CCOCC2)cc(OC)c1OC | 0.519% (inactive)
27 | CC(=O)/C=C/C1C(C)=CCC(C)C1(C)C (stereo not given) | 1.6% (inactive)
28 | O=C(CS(=O)Cc1ccco1)NC/C=C\COc1cc(CN2CCCCC2)ccn1 (stereo not given) | -13.1% (inactive)
29 | Nc1ccc(S(=O)(=O)Nc2ccc(Cl)nn2)cc1 | 11.3% (inactive)
30 | O=C(NCCN1CCOCC1)c1ccc(Cl)cc1 | -5.56% (inactive)
31 | CCOc1cc(NC(C)=O)ccc1C(=O)OC | 0.95% (inactive)
32 | CC(CO)c1ccccc1 (stereo not given) | 29.1% (inactive)
33 | CCOCCOCCOCC | -0.0736% (inactive)
34 | CCCC/C=C/C=C\C=O | 0.299% (inactive)
35 | NS(=O)(=O)c1ccc(NC(=O)CCC(=O)O)cc1 | 6.06% (inactive)
36 | CC(CN)CC(C)(C)CCN (stereo not given) | -1.58% [at 78.8 µM] (inactive)
37 | NCCN1CCOCC1 | 22.7% (inactive)
38 | O=C1c2ccccc2C(=O)c2cc(S(=O)(=O)O)ccc21 | -4.6% [at 78.8 µM] (inactive)
39 | COc1ccc2c(c1)C(=O)N(CCc1ccc(S(=O)(=O)NC(=O)NC3CCCCC3)cc1)C(=O)C2(C)C | 22.2% (inactive)
40 | COc1ccc(S(=O)(=O)N2c3ccc(Cl)cc3[C@@](O)(c3ccccc3Cl)[C@H]2C(=O)N2CCC[C@@H]2C(N)=O)cc1OC | -8.75% (inactive)
